The text below walks through data of ChEMBL document CHEMBL4513216, “Probing the Open Global Health Chemical Diversity Library for Multistage-Active Starting Points for Next-Generation Antimalarials” (ACS Infect Dis, 2020).

In all, about 69,000 compounds went through this assay and about 8,600 (12%) showed an effect of 50% or more. Many of the other results were omitted from the sample, so strong results are more common in it than they were.

The test deals with Plasmodium berghei. The test is described as follows: Screen against P. berghei liver stage (PbLuc), transformed with Luciferase, at 10uM. Particulars: tested at 10 uM. The format is functional, HepG2.
As to `Cc1nnc(C2CCN(c3ccccc3)CC2)o1`, the INHIBITION is recorded as 16.5%.
With `Cc1nn(CC(=O)NCc2cc3n(n2)CCCN(CC(C)C)C3)cc1Cl`, the INHIBITION is 58.7%.
As to `CCn1cc(S(=O)(=O)NCC(c2ccccc2)N2CCOCC2)c(C)n1` (stereo not given), the INHIBITION was 8.335%.
For the molecule `CCN(Cc1c(C)nn(CC)c1C)S(=O)(=O)c1cn(C)nc1C`, the INHIBITION is 8.49%.
Consider `CCc1ccc(C(=O)Nc2ccc3c(c2)N(C)CCN(C)C3)o1`, for which the INHIBITION is reported as 66.9%.
As for `COCCn1nc(C(=O)N2CCN(C)CC2C)ccc1=O` (stereo not given), the INHIBITION came out at 58.7%.
Take `COCCN(Cc1cccc(C#N)c1)Cc1nc(C)no1`: the INHIBITION is 41.2%.
Turning to `CC(CN1CCOCC1)OC(=O)c1ccccc1I` (stereo not given), the INHIBITION is recorded as 38.9%.
Next, `FC(F)Oc1ccccc1CN1CCCC(c2nccn2CC2CC2)C1` (stereo not given): 74.5%.
Take `CCN(CC(=O)NC(C)(C)C)Cc1cccc2c1OCCO2`: the INHIBITION turned out to be 23.3%.
`COCCC1COC2(CCN(C(=O)c3cccn3C)CC2)C1` (stereo not given): the INHIBITION is 20.6%.
As to `COc1cc(C(=O)Nc2nc(C)no2)cc(OC)c1Br`, the INHIBITION is recorded as 91.4%.
For `CC(=O)Nc1ccc(CCC2(NC(=O)C3CCCO3)CCCCC2)cn1` (stereo not given), the INHIBITION is -1.16%.
Consider `CNC(=O)c1cnc(C=Cc2cc(OC)c3c(c2)OCCO3)s1`, for which the INHIBITION worked out at 41.4%.
`CCc1nc2c(s1)C(N(C)C(=O)c1cc[nH]n1)CCC2` (stereo not given): the INHIBITION was 28.6%.
`CC[C@H](Nc1nc(C(C)C)nc2c1cnn2C)c1ccccc1`: the INHIBITION is 53.6%.
On to `CN(C)C(=O)CC1CC2(CCN(Cc3ccsc3)CC2)c2ccccc21` (stereo not given), for which the INHIBITION is 64.2%.
Next, `CN(Cc1ccc(F)cc1)C(=O)CN1CCCCC1Cn1cncn1` (stereo not given): 48.4%.
Regarding `FC(F)(F)c1cccc(CN2CCOC[C@H](Oc3cccnc3)C2)c1`, the INHIBITION turned out to be 63.8%.
Take `Cc1ccc2ncccc2c1CN1CC[C@H](N(C)C)[C@H](CCC(=O)O)C1`: the INHIBITION worked out at -102%.
Consider `Cc1cnn(CCC(=O)N2CCCC(c3ccn[nH]3)C2)c1` (stereo not given), for which the INHIBITION was -19.4%.
For `Cc1nccn1CC1CCCN1S(=O)(=O)Cc1cccc(F)c1` (stereo not given), the INHIBITION is reported as -7.35%.
Then `CCSCCNc1nc2c(s1)c(C)nn2C`, with 25.8%.
Then `C[C@@H]1CN(CC(=O)NCc2ccccn2)C[C@]1(C)O`, with 19.8%; and `C[C@@H]1CN(Cc2nc(C(N)=O)no2)CC[C@@]1(O)C1CCOCC1`, with 59.1%.
On to `CCN(C(=O)COc1nc(C(C)(C)C)no1)C1CC1`, for which the INHIBITION is recorded as -1.75%.
As for `Cn1ccnc1CN1CCCN(C(=O)c2ccc3cc[nH]c3c2)CC1`, the INHIBITION amounted to 55.2%.
In the case of `CNc1nc(CNC(=O)Nc2ccccc2SC)cs1`, the INHIBITION is listed as 6.14%.
For `CN(Cc1nc(-c2ccccc2)no1)Cc1cnc(N2CCOCC2)s1`, the INHIBITION was 25.8%.
Regarding `CCOC(=O)CSc1nnc(C(N)CC(C)C)o1` (stereo not given), the INHIBITION is on record as -28.4%.
On to `c1ccc(CN2CCc3ncnc(-c4ccsc4)c3CC2)nc1`, for which the INHIBITION was 19.9%.
`CCn1cc(C(=O)NCc2csc(C3CC3)n2)c(C)n1`: the INHIBITION came out at 67%.
Turning to `Cn1cc(C2CCCN2C(=O)CCn2c(=O)oc3ccccc32)cn1` (stereo not given), the INHIBITION came to -13.7%.
Then `Cc1ccn2c(F)c(C(=O)N3CCC4(CCC(=O)N(C)C4)CC3)nc2c1`, with 20.5%; and `O=C(CCn1ccc2ccccc21)N1CCN(Cc2cccnc2)CC1`, with 64.9%.
With `NCCCC(=O)N1CCC2(CC1)CN(C(=O)c1ccc(Cl)cc1)CCO2`, the INHIBITION was determined as 4.35%.
Consider `COCC1CN(c2ccc(C)nn2)Cc2cnn(C)c21` (stereo not given), for which the INHIBITION is given as 20.6%.
With `O=c1cc(Cn2cncn2)nc2n1CCCN(Cc1ccoc1)C2`, the INHIBITION is given as 20.5%.
Then `Fc1ccc(CN[C@@H]2COC[C@H]2c2ccc(F)cc2)cc1`, with -27.1%.
Then `Cc1nc(C)c(C(=O)N2CCc3[nH]nc(COc4ccccc4)c3C2)s1`, with 49.5%; and `CC(=O)c1cccc(NC(=O)NCCCc2nc(C(C)C)no2)c1`, with -34.8%.
For the molecule `CC(=O)Nc1ccc(CCC2(NC(=O)C3CC3)CCCCC2)cn1`, the INHIBITION is reported as 59.2%.
Next, `COc1ccc(C)c(NC(=O)NCc2cccc(N(C)C)n2)c1`: -35.2%; `CN(C)C(=O)C1CCc2nnc(CNC(=O)c3ccc(Cl)cc3Cl)n21` (stereo not given): 27.5%; `c1c[nH]c(-c2cn(CCSc3cnn[nH]3)nn2)n1`: 33.2%.
As to `CC(C)c1nc(CNC(=O)c2ccc(C(C)N3CCCCC3)o2)cs1` (stereo not given), the INHIBITION is 42.2%.
Next, `O=C(NCC1CC1)[C@H]1CC[C@@H]2[C@@H](CCN2Cc2nccs2)O1`: 46.1%; `Cc1n[nH]c(C)c1CN(C)C(C(=O)O)c1c(F)cccc1OC(C)C` (stereo not given): 40.6%.
Take `O=C(NCCCc1nc(=O)[nH][nH]1)Nc1ccc(Cl)cc1`: the INHIBITION is 23.9%.
Turning to `O=C(NC1CC1)c1ccnc(-c2cc(NCCO)nc3[nH]ccc23)c1`, the INHIBITION is reported as -20.1%.
For `CS(=O)(=O)N[C@@H]1CN(Cc2ccccc2)C[C@H]1O`, the INHIBITION is 22.8%.
As for `CC(C)c1ccc(CN2C(=O)C3(CCNCC3)Nc3ccccc32)cc1`, the INHIBITION was 80.9%.
`COCCC1COC2(CCN(C(=O)c3ccsc3)CC2)C1` (stereo not given): the INHIBITION amounted to 57.9%.
Next, `Cc1ccc(CN2Cc3nnn(C)c3C(COCC3CC3)C2)s1` (stereo not given): 71.8%.
With `Cn1nccc1CNC(=O)C1CCCCC1`, the INHIBITION is reported as 33%.
For the molecule `Cc1nc(C2CCCN2C(=O)Cc2ccc(F)cc2)ncc1C(N)=O` (stereo not given), the INHIBITION worked out at 19.6%.
`O=C1CC2(CCCNC2)C(=O)N1Cc1ccccc1` (stereo not given): the INHIBITION is given as 27.4%.
Then `CS(=O)(=O)NCCC1CCCN(Cc2ccccc2F)C1` (stereo not given), with 43.1%.
`Cc1cccc(-c2nc(N)nc3c2CN(C(=O)c2ccncn2)C3C)c1` (stereo not given): the INHIBITION is 19.9%.
Then `CCCS(=O)(=O)N1CCC(NC(=O)c2ccc(C)s2)CC1`, with -19.3%; and `O=C(CCC1CCCC1)NCc1nnc2ccccn12`, with 76.4%; and `Cc1cc(N2CCN(C(=O)c3cc(Cl)c[nH]3)CC2)nc(C(C)C)n1`, with 24.6%.
Consider `Cc1nc(C)n(CC2CCCN2Cc2coc(-c3cccs3)n2)n1` (stereo not given), for which the INHIBITION was 22.6%.
For `Cn1cc(CN2CCC3(C2)CN(Cc2ccsc2)C3)cn1`, the INHIBITION is given as -3.19%.
For the molecule `Clc1cccc(N[C@H]2CCCN[C@H]2Cc2ccccc2)c1`, the INHIBITION was found to be 91.6%.
On to `Cc1nc(-c2cccnc2)ncc1C(=O)N1CCCC(N(C)C)CC1` (stereo not given), for which the INHIBITION was 21.6%.
On to `CCc1nc(C)ncc1C(=O)N1CCOC(c2nc(C)n[nH]2)C1` (stereo not given), for which the INHIBITION is listed as 23.5%.
Next, `O=C1NCCCC1NC(=O)C1(c2cccc(Cl)c2)CCC1` (stereo not given): -2.27%; `CCNC(=O)[C@@H]1C[C@H](NC(=O)Cn2ccnc2)CN1Cc1ccsc1`: 39.3%; `CCCN1C(=O)c2ccccc2C1OC` (stereo not given): 28.7%.
In the case of `CN(Cc1ccco1)Cc1cncc2c1CCN(c1ncccn1)C2`, the INHIBITION is recorded as 37%.
Regarding `Cc1cc2c(cc1Cl)C=CC1(CCN(CC(=O)N3CCOCC3)CC1)O2`, the INHIBITION is listed as 15.1%.
Then `CCCOc1ccc(C(=O)N2CCN3CCNC(=O)C3C2)cc1Cl` (stereo not given), with 18.7%; and `CNc1cc(C(=O)N2CCC3(CC2)Nc2ccccc2NC3=O)ccn1`, with 57.6%.
Take `CC(C)(C)c1n[nH]c(C2CN(Cc3nnc(C4CCC4)o3)CCO2)n1` (stereo not given): the INHIBITION is -38.2%.
Regarding `Cn1ncc2ccc(C3CCCN(Cc4ccsc4)C3)nc21` (stereo not given), the INHIBITION came to 33.45%.
For the molecule `CCn1nc(C)c2ncnc(NCCn3cccn3)c21`, the INHIBITION was -15%.
Then `O=c1[nH]nc2c(S(=O)(=O)N3CCCC3)cccn12`, with 6.12%; and `CCN1CCC2(CN(C(=O)N(C)C)CC23CCNCC3)C1=O` (stereo not given), with -3.58%.
Then `CCOCC(O)CN1CCN(C(=O)c2cc(Cl)ccc2F)CC1` (stereo not given), with -18%.
Take `CC1CCCN(C(=O)c2csc(S(N)(=O)=O)c2)CC1` (stereo not given): the INHIBITION is 11.5%.
On to `CCc1nccn1-c1nccnc1C1CCCN(C(=O)COC)C1` (stereo not given), for which the INHIBITION turned out to be 48.4%.
Take `CC(C)CCCNC(=O)Nc1ccc(Cl)c(C(N)=O)c1`: the INHIBITION is listed as -57.4%.
For the molecule `O=S(=O)(C1CC1)N1CCC2(COCc3cnc(-c4cccnc4)nc32)C1` (stereo not given), the INHIBITION came to 32.1%.
Turning to `COc1cc(N2CCC3(CC2)CC(N2CCOCC2)C3)ncn1`, the INHIBITION is recorded as 0.112%.
As for `Cc1nc2ccccn2c1CC(=O)N[C@@H]1CCC[C@@H](N2CCCC2)[C@@H]1O`, the INHIBITION is given as -29.8%.
Turning to `COCC(O)CN1CCC(=O)N(Cc2ccco2)Cc2ccccc21` (stereo not given), the INHIBITION is 24.5%.
With `CCOc1nn(CC)cc1-c1nnc(SCc2cccnc2)n1CC`, the INHIBITION came out at 9%.
In the case of `CC(=O)N[C@@H]1CN(c2nc(CO)cs2)C[C@H]1c1ccc(C)o1`, the INHIBITION stood at 65.6%.
Regarding `O=C(c1ccc(Cl)cc1)N1CCC2(C1)C(=O)Nc1ccccc12` (stereo not given), the INHIBITION amounted to -18.8%.
Then `O=C(CCC(F)(F)F)N1CCCC(c2ncc[nH]2)C1` (stereo not given), with -0.71%; and `Cc1cccc(COC[C@@]23CCC[C@@H]2CN(S(=O)(=O)N(C)C)C3)n1`, with 52.6%; and `Cc1ccc(-c2ncc(CNc3cnccc3CO)s2)o1`, with 11.1%.
Next, `COCCN1CCC(Nc2c(F)cc(C#N)cc2F)CC1`: -3.58%.
As to `O=C(NCc1cccs1)c1[nH]nc2c1CS(=O)(=O)CC2`, the INHIBITION was -22.3%.
Next, `Cc1nc(C(=O)N2CCCC2c2c(C)nn(C)c2C)cs1` (stereo not given): 13.3%; `Cc1ccc(N2CCCN(C(=O)c3cccc4c3ccn4C)CC2)nn1`: 38.5%; `CC1CN(CC(=O)Nc2ccncc2)CCN1Cc1nccn1C` (stereo not given): 8.9%.
On to `Cc1nc(CN2CCCCC2CCc2ccc(O)cc2)co1` (stereo not given), for which the INHIBITION is recorded as 12.6%.
As for `OCC1(Cc2ccc(Cl)cc2)CCN(Cc2ccccc2O)CC1`, the INHIBITION was 14.6%.
For the molecule `COc1cccc(CC(=O)N2CCc3nc(C(N)=O)sc3CC2)c1`, the INHIBITION was -16.9%.
Then `CCCC1(C(=O)O)CCCN(C(=O)c2cc(Cl)ccc2F)C1` (stereo not given), with 36.5%.
Next, `O=C(O)c1ccccc1C1CCN(Cc2ccc(-c3cc[nH]n3)o2)C1` (stereo not given): 9.16%.
As for `COc1cccc(CN2CC(O)CN(C(=O)C3CC3)CC2=O)c1OC` (stereo not given), the INHIBITION amounted to -1.23%.
Take `CN(C)CC(=O)N1CCCC1c1cncc(Oc2ccc(F)cc2)n1` (stereo not given): the INHIBITION was determined as 53%.
Then `COc1cccc(-c2noc(C3CCN(CC4CCCCC4)C3)n2)c1` (stereo not given), with 67.9%.
`O=C(c1ccoc1)N1CCC2(CC1)COC(COCc1ccccn1)C2` (stereo not given): the INHIBITION is reported as 23.8%.
For the molecule `O=C(c1ccco1)N1C[C@H]2CCCN(CC3CC3)[C@H]2C1`, the INHIBITION was 25.5%.
Next, `O=C1CCC2(CCN(c3ncc(F)cn3)CC2)N1Cc1ccncc1`: 35.8%; `O=C1OCCN1CCSc1nnnn1C1CCOCC1`: 54.5%.
